# Measured values: ChEMBL document CHEMBL1157539, “Thousands of chemical starting points for antimalarial lead identification” (Nature, 2010)
# How the values were obtained:
# Assay type in all cases: functional
# Plasmodium falciparum [1] = assay: GSK_TCMDC: Inhibition of Plasmodium falciparum 3D7 in whole red blood cells, using parasite LDH activity as an index of growth. Test compounds present at 2uM
# Plasmodium falciparum [2] = assay: GSK_TCMDC: Inhibition of Plasmodium falciparum Dd2 in whole red blood cells, using parasite LDH activity as an index of growth. Test compounds present at 2uM
# HepG2 = assay: GSK_TCMDC: Percent inhibition of human HepG2 cell line. Test compounds present at 10uM.
SMILES,Inhibition (Plasmodium falciparum [1]),Inhibition (Plasmodium falciparum [2]),Inhibition (HepG2)
O=C(CCc1c[nH]cn1)Nc1cccc(-c2ccc(-c3nc4ccccc4[nH]3)cc2)c1,100%,60%,24%
CCc1c(C)nc(-n2nc(C)cc2NC(=O)c2ccc(OC)cc2OC)[nH]c1=O,96%,57%,42%
Clc1ccc(Nc2nc(-c3ccccn3)cs2)nc1,95%,90%,36%
CCCCCCCCCN1CC[C@@H](CCCc2ccnc3ccc(O)cc23)[C@@H](CC)C1.O=C(O)C(=O)O,83%,59%,58%
CC[C@H](N/C(=N\c1cccc(Cl)c1Cl)Nc1ccc(C#N)cc1O)c1ccccc1,91%,71%,0%
COc1ccc(CCn2c(=N)c(C(=O)NCc3ccccc3)cc3c(=O)n4cccc(C)c4nc32)cc1,100%,37%,29%
COc1ccc(NC(=O)Nc2ccc(C)c(-c3ccc(C(=O)NCCN4CCCC4)cc3)c2)cc1,95%,1%,18%
COc1ccc2ncc(Cl)c([C@@H](O)CN3CCC(NCc4cc5c(cn4)OCCO5)CC3)c2c1.Cl,100%,100%,8%
CCCCCN1CCC(NS(=O)(=O)c2cccc(C(=O)Nc3ccc(Cl)cc3)c2)CC1.O=C(O)C(F)(F)F,88%,29%,24%
COc1ccc2c(c1)CC(C)(C)NC2CCCCCCCCC1NC(C)(C)Cc2cc(OC)ccc21.O=C(O)C(=O)O (centres undefined),98%,62%,42%
Cc1cccc2nc(-c3ccc(-c4ccc(CNCCNC(=O)c5ccnn5C)cc4)cc3)[nH]c12.O=C(O)C(F)(F)F,100%,98%,29%
CC(C)N(C(=O)CSc1nc2cc(Cl)ccc2c(=O)n1Cc1ccccc1)C(C)C,100%,97%,0%
CCCS(=O)(=O)N1CCC(CO)(Cc2ccccc2C(F)(F)F)CC1,97%,57%,0%
C[C@@H]([C@@H](CCCCc1ccccc1)C(=O)N[C@H](C(=O)Nc1cccnc1)C(C)(C)C)N(O)C=O,98%,98%,0%
Cc1cc(C)cc(OCC(O)CN(Cc2cc(Cl)cc(Cl)c2)C(=O)Nc2ccc([N+](=O)[O-])cc2)c1 (centres undefined),95%,38%,0%
CN(C)CCOc1cccc(NC(=O)Nc2ccc(-c3ccccc3)cc2)c1.O=C(O)C(F)(F)F,90%,16%,11%
CC(C)(C)c1cc(C(=O)N2CCN(c3ccc(C(F)(F)F)cn3)CC2)n(Cc2ccc(F)cc2)n1,88%,26%,4%
CCN(CC)CCCNc1c2ccccc2nc2ccccc12.Cl,100%,0%,17%
CSc1nccc(-c2ccc3ccnc(N)c3c2)n1,100%,98%,30%
CC(C)(C)c1ccc(C(=O)NC2CCC(CCN3CCc4ccc(S(C)(=O)=O)cc4CC3)CC2)cc1C(F)(F)F (centres undefined),88%,11%,54%
CCC(Cc1cnc2nc(N)nc(N)c2n1)c1ccc(C(=O)O)cc1 (centres undefined),93%,0%,15%

SMILES,Inhibition (Plasmodium falciparum [1]),Inhibition (Plasmodium falciparum [2]),Inhibition (HepG2)
Cc1cc(C2CCN(CCCCNC(=O)c3ccc(-c4ccc(C(F)(F)F)cc4)cc3)CC2)c(C)cc1OCC#N,100%,58%,40%
O=C(/C=C/c1ccc(Cl)c(Cl)c1)NCCCCCN1CCC(NC(=O)c2ccc(F)cc2)CC1,100%,13%,14%
COc1ccccc1CCNC(=O)c1cc(Br)cc(N2CCN(c3ccncc3)CC2)c1.O=C(O)C(F)(F)F,84%,32%,38%
Nc1c2c(nc3ccccc13)C(=Cc1ccc(O)cc1)CCC2,99%,6%,9%
COCCN1CCN(Cc2ccc(-c3cccc(-c4nc5ccccc5[nH]4)c3)cc2)CC1.O=C(O)C(F)(F)F,93%,10%,32%
Cc1ccc2[nH]c(C)cc(=NN=Cc3ccccc3F)c2c1,97%,100%,36%
Cc1cc(NCCC(=O)NCCOc2ccccc2)nc(NCCc2ccc(F)cc2)n1.O=C(O)C(F)(F)F,97%,4%,14%
COc1ccc(C(=O)N2CCc3cc4nccc(N5CCN6CCC[C@H]6C5)c4cc32)cc1,98%,50%,1%
Cc1[nH]c(C)c(-c2ccc(-c3cc(C(F)(F)F)cc(C(F)(F)F)c3)nc2)c(=O)c1Br,98%,96%,18%
CC(C)[C@H](NC(=O)c1ccc(O)c(-c2ccc(Cl)c(Cl)c2)c1)C(=O)NCCN1CCCCC1,99%,98%,0%
COC(=O)c1cccc(CNCc2cccc(-c3cccc(-c4nc5cc(C(F)(F)F)ccc5[nH]4)c3)c2)c1.O=C(O)C(F)(F)F,100%,69%,7%
Cc1cc(C(=O)NCc2ccc(-c3c(C)noc3C)cc2)n(-c2ccccc2)n1,92%,90%,4%
Cc1cccc2nc(-c3ccc(-c4cccc(CN5CCCC5CN)c4)cc3)[nH]c12.O=C(O)C(F)(F)F (centres undefined),91%,32%,7%
CC(C)N1CCN(C(CN2CCN(CCCOc3cccc4ccccc34)CC2)c2ccc(F)cc2)CC1.Cl (centres undefined),100%,75%,54%
O=C(c1ccc(Cl)cc1)N1CCCC(C(=O)N(Cc2nnc(-c3ccccc3Cl)o2)C2CC2)C1 (centres undefined),95%,96%,10%
Cl.O=C(Nc1cccc(Cl)c1)OC1CCCN2CCCCC12 (centres undefined),85%,0%,6%
CCc1cn2c3c(cc(C(=O)N[C@@H](Cc4cccc(F)c4)[C@H](O)CNC4CC4)cc13)N(C)S(=O)(=O)CC2.O=CO,98%,98%,2%
CCCCCCNC(=O)C1Cc2c([nH]c3cc(Cl)ccc23)C2(CCN(Cc3ccccc3)CC2)N1 (centres undefined),90%,56%,21%
O=C(Nc1cccc(C(F)(F)F)c1)c1cccc(S(=O)(=O)NC2CCN(CC3CCCCC3)C2)c1.O=C(O)C(F)(F)F (centres undefined),100%,45%,37%
Cc1cc(=NN=Cc2ccccc2Cl)c2cc(C(F)(F)F)ccc2[nH]1,100%,75%,0%
Nc1nc(N)c2c(ccc3c2ccn3Cc2cc3c(cc2Cl)OCO3)n1,95%,94%,58%

SMILES,Inhibition (Plasmodium falciparum [1]),Inhibition (Plasmodium falciparum [2]),Inhibition (HepG2)
CCCCCCc1cc2cc(-c3csc(C=Cc4ccccc4)n3)c(=O)oc2cc1O,96%,75%,17%
CCNc1cc(C)nc(Nc2ccc(NC(=O)Cc3ccc(OC)cc3)cc2)n1,100%,47%,30%
O=C(NC(c1ccccc1)c1ccc2cccnc2c1O)c1ccccc1 (centres undefined),94%,63%,53%
Cc1cc(O)c(CN2CCN(Cc3cccs3)CC2)cc1C(C)C,98%,97%,7%
Cc1cccc(Nc2nc(C)cc(N3CCCN(CC4CCCCC4)CC3)n2)c1,83%,21%,20%
O=C(Nc1cccc(-c2cccc(-c3nc4ccccc4[nH]3)c2)c1)c1cccnc1,95%,14%,12%
C(=NN=c1cc[nH]c2ccccc12)c1ccncc1,95%,27%,7%
O=C(Nc1ccc(N2CCCCC2)c(Cl)c1)c1nc[nH]n1,93%,93%,0%
CCc1nnc2sc(-c3cccc(NC(=O)c4ccc(C)c([N+](=O)[O-])c4)c3)nn12,82%,46%,10%
COc1ccc2nccc([C@@H](O)CN3CCC(NCc4cc5cccc(O)c5c(=O)[nH]4)CC3)c2c1.Cl,99%,66%,8%
NC1CCN(Cc2cccc(-c3cccc(-c4nc5ccccc5[nH]4)c3)c2)C1.O=C(O)C(F)(F)F (centres undefined),100%,0%,14%
CC(=O)c1c(Cc2ccccc2Cl)c[nH]c1C,95%,53%,0%
Cc1cc(N2C(N)=NC(N)=NC2(C)C)ccc1Cl.Cl,95%,0%,66%
COc1ccc(N2CCN(CCc3ccc(NC(=O)c4ccc([N+](=O)[O-])cc4)cc3)CC2)c(OC)c1,83%,0%,45%
COc1ccc2nccc(N3CCC(CCNCc4cc5c(cn4)OCCO5)CC3)c2n1.Cl,100%,100%,18%
O=C(/C=C/c1ccc(C(F)(F)F)cc1)NCCCCCN1CCC(c2c[nH]c3ccccc23)CC1,100%,22%,96%
Cc1ccc(-c2noc(COc3ccccc3C(=O)NC3CCCC3)n2)cc1,89%,92%,9%
COCCNCc1ccc(-c2ccccc2CNC2CCN(Cc3ccccc3)CC2)cc1.O=C(O)C(F)(F)F,97%,28%,17%
CCOC(=O)c1cn(CC)c2cc(OCc3ccccc3)ccc2c1=O,97%,96%,2%
Clc1ccccc1CCNCC1CCN(CC2CCCCC2)CC1.O=C(O)C(F)(F)F,97%,38%,45%
CCC(CC)n1c(COC)cc2c3c(N)nc(N)nc3ccc21,95%,0%,71%
